Consider 42 molecules from publication PMC4336329 (PLoS ONE, 2015).

About 14,000 (4.5%) of roughly 310,000 compounds showed an effect of 50% or more. Effects have a minus sign here. The sample as a whole holds a higher share of strong results than the screen did.
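Note: peak tail current of the secondary pulse compared with the same well before compound.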

The experiment deals with human ether-à-go-go-related gene (hERG) potassium channel (human, UniProt Q12809). The experiment is described as follows: primary screen, population patch clamp on CHO cells stably expressing hERG; higher = less effect of the substance.
human ether-à-go-go-related gene (hERG) potassium channel, sequence (Q12809 whole entry, looked up): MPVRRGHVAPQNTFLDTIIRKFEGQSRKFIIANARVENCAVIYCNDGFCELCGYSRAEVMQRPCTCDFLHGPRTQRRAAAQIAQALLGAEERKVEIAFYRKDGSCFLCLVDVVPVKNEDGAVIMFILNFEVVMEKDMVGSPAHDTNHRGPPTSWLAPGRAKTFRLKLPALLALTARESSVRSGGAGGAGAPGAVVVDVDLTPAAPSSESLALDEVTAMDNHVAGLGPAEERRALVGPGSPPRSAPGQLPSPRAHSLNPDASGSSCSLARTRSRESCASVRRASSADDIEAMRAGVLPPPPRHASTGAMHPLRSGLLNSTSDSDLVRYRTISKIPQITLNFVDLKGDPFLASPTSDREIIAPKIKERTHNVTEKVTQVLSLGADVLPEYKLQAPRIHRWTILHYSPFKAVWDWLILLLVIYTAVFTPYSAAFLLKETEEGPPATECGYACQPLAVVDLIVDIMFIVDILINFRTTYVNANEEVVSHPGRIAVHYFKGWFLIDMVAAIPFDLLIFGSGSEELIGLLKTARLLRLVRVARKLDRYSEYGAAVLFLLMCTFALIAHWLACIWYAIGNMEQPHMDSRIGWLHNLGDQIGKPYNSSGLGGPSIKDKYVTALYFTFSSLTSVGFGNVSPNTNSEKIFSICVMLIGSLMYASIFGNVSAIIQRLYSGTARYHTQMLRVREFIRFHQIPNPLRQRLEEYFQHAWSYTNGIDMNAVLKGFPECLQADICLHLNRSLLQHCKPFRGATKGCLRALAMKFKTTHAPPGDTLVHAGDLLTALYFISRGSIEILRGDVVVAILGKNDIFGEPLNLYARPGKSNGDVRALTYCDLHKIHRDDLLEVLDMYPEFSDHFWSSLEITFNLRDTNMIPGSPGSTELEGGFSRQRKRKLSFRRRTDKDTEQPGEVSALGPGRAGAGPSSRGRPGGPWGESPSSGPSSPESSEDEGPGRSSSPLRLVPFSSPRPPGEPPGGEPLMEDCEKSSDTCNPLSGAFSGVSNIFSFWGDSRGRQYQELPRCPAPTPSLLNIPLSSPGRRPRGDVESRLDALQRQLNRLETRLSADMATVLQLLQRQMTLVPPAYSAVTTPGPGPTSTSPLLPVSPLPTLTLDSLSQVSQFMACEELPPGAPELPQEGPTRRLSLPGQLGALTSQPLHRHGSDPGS
Take `O=C(NCCCN1CCOCC1)c1cc2c([nH]c3ccccc32)c(-c2cccc(Br)c2)n1`: the “hERG current change (%, negative = inhibition) at 10uM” value amounted to -40.8%.

Regarding `Cc1cccc(/C(N)=N/OC(=O)Cc2cccs2)c1`, the “hERG current change (%, negative = inhibition) at 10uM” value stood at -12.4%.

`CCCc1nc(SCc2ccccn2)c2c(=O)n(C)c(=O)n(C)c2n1`: the “hERG current change (%, negative = inhibition) at 10uM” value is -59.1%.

For `Cl.N=c1n(CCO)c2ccccc2n1Cc1ccccc1`, the “hERG current change (%, negative = inhibition) at 10uM” value came out at -25.1%.

As to `Cc1occc1-c1nnc(SCC(=O)NCc2cccs2)n1-c1ccc(F)cc1`, the “hERG current change (%, negative = inhibition) at 10uM” value is given as -60.2%.

Turning to `O=C(O)c1cn(Cc2ccccc2)c2ccc(Cl)cc2c1=O`, the “hERG current change (%, negative = inhibition) at 10uM” value was -76.3%.

With `COc1ccc(NC(=O)c2ccccc2[N+](=O)[O-])cc1`, the “hERG current change (%, negative = inhibition) at 10uM” value is 9.48%.

On to `COc1ccc(/C=C/C(=O)OCC(=O)c2ccc3c(c2)NC(=O)CO3)c(OC)c1`, for which the “hERG current change (%, negative = inhibition) at 10uM” value was 1.6%.

For the molecule `COc1ccc(C2NC(=O)CCC2[N+](=O)[O-])cc1OC` (stereo not drawn), the “hERG current change (%, negative = inhibition) at 10uM” value was 10.1%.

In the case of `COc1cccc(OCc2cc(C(=O)N3CCN(C(C)=O)CC3)no2)c1`, the “hERG current change (%, negative = inhibition) at 10uM” value came to -1.97%.

Regarding `Cc1ccc(C)c(S(=O)(=O)N2CCCC2CNC(=O)C(=O)NCc2ccco2)c1` (stereo not drawn), the “hERG current change (%, negative = inhibition) at 10uM” value is given as -54.2%.

Take `CN1CCc2c(sc(NC(=O)Cc3ccccc3)c2C#N)C1.Cl`: the “hERG current change (%, negative = inhibition) at 10uM” value was -7.24%.

For the molecule `COc1ccc(-n2ncc3c(=O)n(CC(=O)N(C(C)C)C(C)C)cnc32)cc1`, the “hERG current change (%, negative = inhibition) at 10uM” value is listed as 0.562%.

On to `COc1ccc(CCN2C(=O)C3C4CC(C5C(C(N)=O)=NOC45)C3C2=O)cc1OC` (stereo not drawn), for which the “hERG current change (%, negative = inhibition) at 10uM” value is -2.12%.

In the case of `O=C(Nc1cc(-c2ccccc2)sc1C(=O)O)c1cccc(F)c1`, the “hERG current change (%, negative = inhibition) at 10uM” value was 33.5%.

Take `O=C(Nc1ccc(N2CCN(C(=O)c3cccs3)CC2)cc1)c1ccc(F)cc1`: the “hERG current change (%, negative = inhibition) at 10uM” value is recorded as -15.3%.

In the case of `Cc1cc(O)c(C2=Nc3ccccc3SC(c3ccc(Cl)cc3)C2)c(=O)o1` (stereo not drawn), the “hERG current change (%, negative = inhibition) at 10uM” value is 19.4%.

Regarding `O=C(NCC1CCCO1)c1ccc(COc2ccc(Br)cc2)cc1` (stereo not drawn), the “hERG current change (%, negative = inhibition) at 10uM” value is -13.7%.

With `CSc1cccc(NC(=S)N(CCN(C)C)C(C)c2ccccn2)c1` (stereo not drawn), the “hERG current change (%, negative = inhibition) at 10uM” value is -36.2%.

As to `COc1ccc2c(c1)[nH]c1c(=O)n(CCN3CCCC3)cnc12`, the “hERG current change (%, negative = inhibition) at 10uM” value is reported as -46.3%.

As to `Cc1cccc(CN2CCC(CNC(=O)CSc3cc(=O)n(C)c4cc(Cl)ccc34)CC2)c1`, the “hERG current change (%, negative = inhibition) at 10uM” value was -69.7%.

Consider `CCOC(=O)C1(Cc2cccc(OC)c2)CCN(Cc2cc(OC)ccc2OC)CC1`, for which the “hERG current change (%, negative = inhibition) at 10uM” value is on record as -67.2%.

As to `COc1ccc(CNC(=O)OCCN2CCN(S(=O)(=O)c3ccc(C)cc3)CCC2=O)cc1`, the “hERG current change (%, negative = inhibition) at 10uM” value is -35.9%.

For `COc1cccc(CC(Cc2nc3ccccc3[nH]2)c2nc3ccccc3[nH]2)c1` (stereo not drawn), the “hERG current change (%, negative = inhibition) at 10uM” value was -33%.

Consider `CCN(CC)CCN(Cc1cc2cc3c(cc2[nH]c1=O)OCCO3)C(=S)NCC(C)C`, for which the “hERG current change (%, negative = inhibition) at 10uM” value is listed as -4.96%.

Take `CSc1ccc(CCNS(=O)(=O)c2c(C)[nH]c(C)c2C(=O)N2CCCCC2)cc1`: the “hERG current change (%, negative = inhibition) at 10uM” value was -15.2%.

As to `CCOCCCNCc1ccc(OCc2ccc(F)cc2)c(OC)c1.Cl`, the “hERG current change (%, negative = inhibition) at 10uM” value is -33.6%.

Consider `CC(C)(C)NC(=O)[C@@H]1C[C@@H]2CCCC[C@@H]2CN1C[C@@H](O)[C@H](Cc1ccccc1)NC(=O)[C@H](CC(N)=O)NC(=O)c1ccc2ccccc2n1`, for which the “hERG current change (%, negative = inhibition) at 10uM” value was -9.59%.

Turning to `O=c1[nH]c2c(c(=O)[nH]1)CCC2`, the “hERG current change (%, negative = inhibition) at 10uM” value is 17.7%.

On to `O=[N+]([O-])c1ccc(CSc2nnc(SCc3ccc(Cl)cc3)s2)cc1`, for which the “hERG current change (%, negative = inhibition) at 10uM” value is 16.8%.

As for `COc1ccc(C2CC(c3cccs3)=NN2C(=O)CN2CCCCC2)cc1` (stereo not drawn), the “hERG current change (%, negative = inhibition) at 10uM” value is recorded as -71.9%.

Consider `O=C(c1ccccc1)c1cn[nH]c1-c1ccccc1O`, for which the “hERG current change (%, negative = inhibition) at 10uM” value is on record as 5.65%.

In the case of `NC(=O)c1cn(-c2ccccc2)nc1-c1cccnc1`, the “hERG current change (%, negative = inhibition) at 10uM” value was determined as -1.67%.

Turning to `COC(=O)C1CCN(C(=O)Nc2ccccc2)CC1`, the “hERG current change (%, negative = inhibition) at 10uM” value was 24.3%.

On to `Cl.O=C(c1cccc(S(=O)(=O)N2CCCCC2)c1)N1CCN(Cc2ccccc2)CC1`, for which the “hERG current change (%, negative = inhibition) at 10uM” value was -56.6%.

Regarding `Cc1cc(/N=C/C=C2\N(C)c3ccccc3C2(C)C)n(CCC#N)n1`, the “hERG current change (%, negative = inhibition) at 10uM” value is recorded as -29.8%.

As to `CCN(CC)CCOC(=O)C(Cc1cccc2ccccc12)CC1CCCO1.O=C(O)C(=O)O` (stereo not drawn), the “hERG current change (%, negative = inhibition) at 10uM” value was -53.8%.

With `COc1ccc(Cc2noc(CN3CCCN(C4Cc5ccccc5C4)CC3)n2)cc1OC`, the “hERG current change (%, negative = inhibition) at 10uM” value is given as -67%.

With `O=C(CCC(=O)NNC(=O)c1ccc([N+](=O)[O-])cc1)NCc1ccccc1`, the “hERG current change (%, negative = inhibition) at 10uM” value is 10.9%.

For `CCN1CCCC1CNC(=O)C(=O)Nc1ccccc1OC` (stereo not drawn), the “hERG current change (%, negative = inhibition) at 10uM” value worked out at -15%.

As for `Cc1ccc(CN2CCSc3ccc(C(=O)N4CCN(c5ncccn5)CC4)cc32)cc1`, the “hERG current change (%, negative = inhibition) at 10uM” value was 19%.

As to `Cc1ccc(OCC(=O)OC(C)CN2CCCCC2)cc1.Cl` (stereo not drawn), the “hERG current change (%, negative = inhibition) at 10uM” value came to 12.2%.
